This is part of a sample that, as a whole, favours compounds with a hit. Of some 83,000 tested, about 20% had one in any assay.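 Interpretation: 100, growth as untreated; towards 0, rising growth inhibition; 0, no net growth; 0 to -100, cell death. Compounds scoring below 10 were considered active.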 A number with no mark means an inactive call. Activity calls are given as the source filed them.
These compounds were tested on KM12 colon (assay: NCI-60 one-dose screen, 48 h (100 = growth as untreated, 0 = no growth, -100 = all killed)). Details: 10 µM unless noted.

| SMILES | growth |
| --- | --- |
| CC(=O)CC(=O)SC1=NCCS1 | 102% |
| CCCCCCCCCCCCCCNC(=O)Nc1ccc(Cl)c(Cl)c1 | 35.8% |
| O=S(=O)(NCc1ccccc1)c1ncnc2nc[nH]c12 | 101% |
| Cc1cc(-c2ccc(N=Nc3c(S(=O)(=O)O)cc4cc(S(=O)(=O)O)cc(N)c4c3O)c(C)c2)ccc1N=Nc1cc(S(=O)(=O)O)c2ccccc2c1O | 102% |
| CC1=C/C(=C(\c2cc(C)c(O)c(C(=O)O)c2)c2c(Cl)cccc2Cl)C=C(C(=O)O)C1=O | 103% |
| O=C(Nc1ccccc1)Nc1ccc(C(=O)/C=C/c2ccc(N3CCCC3)cc2)cc1 | 52.5% |
| CC(C)(C)c1cc(C(=O)Nc2ccc(C(=O)NCCN)cc2)cc(C(C)(C)C)c1 | 12.9% |
| C[C@@H]1C[C@H]2C(=O)O[C@@H](C)[C@H](NC(=O)[C@H](Cc3cc(F)cc(F)c3)NC(=O)Nc3ccc(Cl)cc3F)C(=O)N3C[C@H](O)C[C@H]3C(=O)N3CCN(C)C[C@H]3C(=O)N[C@@H](C)C(=O)N2C1 | 41.2% |
| C=C(C)[C@@H]1CC[C@]2(COC(=O)c3ccccc3C(=O)O)CC[C@]3(C)[C@H](CC[C@@H]4[C@@]5(C)CC[C@H](OC(=O)c6ccccc6C(=O)O)C(C)(C)[C@@H]5CC[C@]43C)[C@@H]12 | 11.8% [100 µM] |
| C[C@H]1[C@H](C)CC[C@]2(C(=O)N3CCN(C)CC3)CC[C@]3(C)C(=CC[C@@H]4[C@@]5(C)C/C(=C/c6ccco6)C(=O)C(C)(C)[C@@H]5CC[C@]43C)[C@H]12 | 35.7% [100 µM] |
| CCN(CC)CCCC(C)Nc1c2ccc(C)cc2nc2ccc(OC)cc12 (stereo unspecified) | 16.4% |
| C#C[C@]1(O)CC[C@H]2[C@@H]3CC=C4c5nc(N)sc5CC[C@]4(C)[C@H]3CC[C@@]21C | 44.7% |
| COc1cc(C)cc2oc3oc(=O)c(-c4nc5ccccc5s4)cc3c(=O)c12 | 93.1% |
| COC(=O)[C@]12CCC(C)(C)C[C@H]1C1=CC[C@@H]3[C@@]4(C)C/C(=C/c5cccnc5)C(=O)C(C)(C)[C@@H]4CC[C@@]3(C)[C@]1(C)CC2 | -48.6% [100 µM] (active) |
| O=C(Nc1cccc(C2=NCCN2)c1)c1cccc(C(=O)Nc2cccc(C3=NCCN3)c2)c1 | 101% |
| CCOc1cc(NC(=O)c2ccccc2)c(OCC)cc1N | 105% |

| SMILES | growth |
| --- | --- |
| CC1(C)CC[C@]2(C(=O)OC(=O)[C@]34CCC(C)(C)C[C@@H]3C3=CC[C@@H]5[C@@]6(C)CCC(=O)C(C)(C)[C@@H]6CC[C@@]5(C)[C@]3(C)CC4)CC[C@]3(C)C(=CC[C@@H]4[C@@]5(C)CCC(=O)C(C)(C)[C@@H]5CC[C@]43C)[C@H]2C1 | 67.2% [100 µM] |
| CCCc1cc2cc(-n3nc(C)c4c3CC(C)(C)CC4=O)cc(NC3CCSCC3)c2c(=O)[nH]1 | 41.7% |
| CC(=O)OC[C@]12CC[C@@H]([C@@H](C)C(N)=O)[C@@H]1[C@H]1CC[C@@H]3[C@@]4(C)CC[C@H](OC(C)=O)C(C)(C)[C@@H]4CC[C@@]3(C)[C@]1(C)CC2 | -62.1% [100 µM] (active) |
| O=C(N/N=C/c1ccc([N+](=O)[O-])cc1)c1ccc(Br)o1 | 126% |
| O=[N+]([O-])c1ccc(O)c(-c2nc3ccccc3s2)c1 | 77.2% |
| COc1cccc(-c2[nH]c(=S)ncc2C(=O)c2ccccc2)c1 | 51.5% |
| COc1ccc2nc3c(cc2c1)C(=O)CC(C(F)(F)F)C3 (stereo unspecified) | 11.6% |
| CCN(CC)CCCOc1ccc2c(c1)O/C(=C\c1cccc(OC)c1)C2=O | 93.2% |
| CCc1cccc(Cl)c1 | 101% |
| CCCCCN(CCCCC)CCCCCCCCN1CCCc2ccccc21 | 73.4% |
| COc1ccc2c(c1)c(-c1noc(C(=O)c3cn(C)c4ncc(Br)cc34)n1)cn2C | 66.7% |
| NS(=O)(=O)c1ccc(CCN2C(=O)/C(=C\c3ccccc3)C=C2c2ccc(Cl)cc2)cc1 | 99% |
| Cc1ncc(C(=O)Nc2ccc(CN3CCN(C)CC3)c(C(F)(F)F)c2)cc1C#Cc1c(N)ncc2ccc(C#N)cc12 | 9.43% (active) |
| CCCCN(CCCC)CC(O)c1ccc(OCc2ccccc2)c2ccccc12 (stereo unspecified) | 74.2% |
| CC[C@]12C=CCN3CC[C@@]4(c5ccc(OC)cc5N(C)[C@H]4[C@@](O)(C(=O)OC)[C@@H]1OC(=O)CCC(=O)O[C@H]1CC[C@H]4[C@@H]5CCC6=CC(=O)CC[C@@H]6[C@H]5CC[C@]14C)[C@@H]32 | 6.43% [100 µM] (active) |
